The source of these data is PubChem BioAssay (NCATS).

Inconclusive results are not listed. Calls of active or inactive are those of the source. Calls follow the shape of the dose curve; as a rule, active = well fitted curve in the direction sought with a large enough effect; inconclusive = small, poorly fitted or top-dose-only effect, or another doubt; inactive = no such curve, though single readings can be large; an effect the other way counts as inactive or inconclusive.

The target in assay [1] is Glutathione peroxidase 1 (Homo sapiens) (UniProt P07203). The assay can be described thus: Primary qHTS Assay for Inhibitors of Recombinant Selenoprotein Glutathione Peroxidase 1 (GPX1) (AID 1845191). Also: nearly all actives have a fitted effect of over 65% in size. Also: potency is read from the fitted curve at half-maximal effect. In a few lines:
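NADPH consumption tracked by fluorescence at 340/450 nm between t=0 and t=15 min, room temperature. Final mix: 10 nM GPX1, 100 nM glutathione reductase, 1 mM GSH, 0.5 mM NADPH, 0.5 mM cumene hydroperoxide, 0.01% BSA; 30 min compound–enzyme preincubation.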

Assay [2] can be described thus: Quantitative High-Throughput drug screen in 47 multiple myeloma cell lines against the NCATS MIPE library collection: FR4_PLB cell viability assay (AID 1918924; also: nearly all actives have a fitted effect of over 35% in size; also: potency is read from the fitted curve at half-maximal effect). In outline:
(§1)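 Myeloma cells (500 per well) were exposed to MIPE 4.0 compounds by pin transfer and incubated 48 hours at 37C, 5% CO2. Viability was read as ATP by CellTiter-Glo luminescence, normalised to DMSO (100%) and media-only (0%) wells.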

Assay [3] in a line: Quantitative High-Throughput drug screen in 47 multiple myeloma cell lines against the NCATS MIPE library collection: EJM_DSMZ cell viability assay (AID 1918926; also: nearly all actives have a fitted effect of over 30% in size; also: potency is read from the fitted curve at half-maximal effect). In a few lines: as §1
Assay [4] can be described thus: Quantitative High-Throughput drug screen in 47 multiple myeloma cell lines against the NCATS MIPE library collection: ARP1_JJKsccF8 cell viability assay (AID 1918928; also: nearly all actives have a fitted effect of over 40% in size; also: potency is read from the fitted curve at half-maximal effect). In outline: (§2)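 Viability screen: myeloma cells (500/well) incubated 48 h at 37 °C, humidified 5% CO2, with pinned library compounds; CellTiter-Glo added, luminescence read; DMSO wells set 100%, medium-only wells 0%.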

A short description of assay [5]: Quantitative High-Throughput drug screen in 47 multiple myeloma cell lines against the NCATS MIPE library collection: Karpas620_DSMZ cell viability assay (AID 1918959). Also: nearly all actives have a fitted effect of over 30% in size. In outline: as §1
The target in assay [6] is Luciferin 4-monooxygenase (Photinus pyralis) (UniProt P08659). The assay can be described thus: Primary firefly luciferase (FLuc) qHTS assay for identification of artifact compounds. (AID 1845220). Also: nearly all actives have a fitted effect of over 60% in size. In a few lines:
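Cell-free, 1536-well qHTS. Buffer pH 7.6 with 0.01% Tween-20 and 0.05% BSA; 10 uM D-luciferin, 10 uM ATP; 10 nM P. pyralis luciferase; luminescence after 5 min.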

The subject of assay [7] is Nanoluciferase (engineered Oplophorus gracilirostris luciferase). Description: Primary Nanoluciferase (NLuc) qHTS assay for identification of artifact compounds. (AID 1845222). In a few lines: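 Compounds are pinned into diluted (1:55) conditioned medium of NLuc-expressing S16 cells and held 15 min at room temperature protected from light. Nano-Glo substrate follows, and luminescence is read 5 min later.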

Assay [8] is described as follows: Primary redox qHTS assay for identification of artifact compounds. (AID 1845223). In a few lines:
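Redox-cycling detection via DTT (250 uM final) oxidation coupled to Amplex Red (25 uM)/HRP (250 mU/mL) in HBSS. 15 min preincubation plus 30 min after DTT, room temperature. Ex/Em 525/598 nm; 4-parameter Hill fit against DMSO and 10 uM DA3003.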

A short description of assay [9]: Quantitative High-Throughput drug screen in 47 multiple myeloma cell lines against the NCATS MIPE library collection: Delta47_JCRB cell viability assay (AID 1918925; also: nearly all actives have a fitted effect of over 45% in size; also: potency is read from the fitted curve at half-maximal effect). In a few lines: as §1
The nature of assay [10]: Quantitative High-Throughput drug screen in 47 multiple myeloma cell lines against the NCATS MIPE library collection: AMO1_DSMZ cell viability assay (AID 1918927; also: nearly all actives have a fitted effect of over 30% in size; also: potency is read from the fitted curve at half-maximal effect). In a few lines: as §1
The nature of assay [11]: Quantitative High-Throughput drug screen in 47 multiple myeloma cell lines against the NCATS MIPE library collection: KMM1_JCRB cell viability assay (AID 1918960). Also: nearly all actives have a fitted effect of over 30% in size. In a few lines: as §2
The nature of assay [12]: Quantitative High-Throughput drug screen in 47 multiple myeloma cell lines against the NCATS MIPE library collection: Karpas417_ECACC cell viability assay (AID 1918961). The note with it: Karpas417 myeloma viability, CellTiter-Glo ATP luminescence, 48 h; viability (% of DMSO): at 45.8 µM (top of the series). In outline:
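CellTiter-Glo ATP luminescence gave viability after 48 h compound treatment at 37C of 500 multiple myeloma cells per well. Normalisation used DMSO-only wells as 100% and media-only wells as 0% viability; primary qHTS of approved and investigational drugs.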

Assay [13] in a line: Quantitative High-Throughput drug screen in 47 multiple myeloma cell lines against the NCATS MIPE library collection: JIM1_ECACC cell viability assay (AID 1918964; also: potency is read from the fitted curve at half-maximal effect). In outline:
as §1

The nature of assay [14]: Quantitative High-Throughput drug screen in 47 multiple myeloma cell lines against the NCATS MIPE library collection: ARD_JJKsccE7 cell viability assay (AID 1918929; also: potency is read from the fitted curve at half-maximal effect). In a few lines: as §1
Assay [15] deals with Phospholipid hydroperoxide glutathione peroxidase GPX4 (Homo sapiens) (UniProt P36969). Description: Primary qHTS Assay for Inhibitors of Recombinant Selenoprotein Glutathione Peroxidase 4 (GPX4) (AID 1845192). Also: nearly all actives have a fitted effect of over 65% in size. In a few lines: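 NADPH consumption followed by fluorescence at 340/450 nm, t=0 and after 15 min at room temperature. Reaction started with cumene hydroperoxide (0.5 mM final) after 30 min compound–GPX4 preincubation; final 200 nM GPX4, 100 nM GR, 1 mM GSH, 0.5 mM NADPH.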

The nature of assay [16]: Quantitative High-Throughput drug screen in 47 multiple myeloma cell lines against the NCATS MIPE library collection: JIM3_ECACC cell viability assay (AID 1918963; also: nearly all actives have a fitted effect of over 35% in size; also: potency is read from the fitted curve at half-maximal effect). In a few lines: as §1
Assay [17] is described as follows: Quantitative High-Throughput drug screen in 47 multiple myeloma cell lines against the NCATS MIPE library collection: KHM11_PLB cell viability assay (AID 1918962). Also: nearly all actives have a fitted effect of over 35% in size. In outline: as §1

Chain of Glutathione peroxidase 1 (Homo sapiens) (P07203 whole entry, looked up): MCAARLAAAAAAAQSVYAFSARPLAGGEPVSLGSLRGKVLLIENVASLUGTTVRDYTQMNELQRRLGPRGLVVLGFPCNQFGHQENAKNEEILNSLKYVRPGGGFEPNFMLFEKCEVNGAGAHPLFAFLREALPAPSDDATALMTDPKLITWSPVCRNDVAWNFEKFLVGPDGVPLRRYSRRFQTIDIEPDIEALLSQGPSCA
Chain of Phospholipid hydroperoxide glutathione peroxidase GPX4 (Homo sapiens) (P36969 whole entry, looked up): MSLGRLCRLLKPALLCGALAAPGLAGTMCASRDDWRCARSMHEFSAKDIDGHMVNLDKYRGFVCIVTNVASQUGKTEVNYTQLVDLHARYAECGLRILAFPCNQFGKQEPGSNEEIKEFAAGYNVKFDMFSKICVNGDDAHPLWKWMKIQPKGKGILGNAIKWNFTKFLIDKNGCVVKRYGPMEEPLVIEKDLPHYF

As for `Cc1c(OCC(F)(F)F)ccnc1CS(=O)c1nc2ccccc2[nH]1` (stereo not drawn), the Potency result in assay [1], in [2], in [3], in assay [4] and in assay [5] was “inactive” each time.
Turning to `Cc1cc2c(s1)Nc1ccccc1N=C2N1CCN(C)CC1`, the Potency in [1] was 16.1 µM (active). In addition, the Potency entry in assay [6], in assay [2], in assay [9], in assay [3], in assay [10] and in assay [4] was “inactive” in each case. The Potency result in [5], in assay [11], in [12] and in assay [13] was “inactive” each time. Moreover, the call in assay [7] and in assay [8] was inactive.
Take `Oc1ccc(OCc2ccccc2)cc1`: the Potency result in [1], in assay [2], in [3], in [10], in assay [14] and in [5] was “inactive” each time. For the same compound, the Potency result in assay [12] and in assay [13] was “inactive” each time. For the same compound, the Potency in assay [4] is 18.7 µM (active).
For `Cc1cccc(CN2CCN(C(c3ccccc3)c3ccc(Cl)cc3)CC2)c1` (stereo not drawn), the Potency result in assay [1], in [2], in assay [12] and in assay [13] was “inactive” throughout. Moreover, the Potency in assay [9] is 8.33 µM (active); in [3], 18.7 µM (active); in assay [14], 26.4 µM (active).
For the compound `CN1C(C(=O)Nc2ccccn2)=C(O)c2sccc2S1(=O)=O`, the Potency entry in assay [1], in [15], in assay [2], in assay [3], in [4] and in assay [5] was “inactive” in each case. The Potency entry in [16] and in [13] was “inactive” throughout.
For `CN(C)c1ccc(O)c2c1C[C@H]1C[C@H]3[C@H](N(C)C)C(=O)C(C(N)=O)=C(O)[C@@]3(O)C(=O)C1=C2O`, the Potency entry in [1], in assay [10], in assay [14], in assay [5], in assay [11] and in [12] was “inactive” throughout. For the same compound, the Potency entry in [13] was “inactive”. The Potency was 20.9 µM (active) in assay [2], 14.8 µM (active) in [3] and 16.6 µM (active) in assay [4].
As for `NNc1nncc2ccccc12`, the Potency result in [1], in [15], in [2], in assay [4], in [14] and in [5] was “inactive” in each case.
In the case of `COc1c2occc2cc2ccc(=O)oc12`, the Potency result in [1], in assay [15], in assay [9], in assay [3], in [10] and in assay [4] was “inactive” in each case. The Potency entry in [5], in [11], in [17], in assay [16] and in assay [13] was “inactive” in each case.
For the compound `N=C(N)c1ccc2cc(OC(=O)c3ccc(N=C(N)N)cc3)ccc2c1`, the Potency result in assay [1], in [15], in [10], in assay [14], in [5] and in assay [16] was “inactive” each time. Besides, in [13], the Potency entry is “inactive”. The Potency in assay [3] was 18.7 µM (active).
For the compound `COCCCN1CCC(NC(=O)c2cc(Cl)c(N)c3c2OCC3)CC1`, the Potency entry in assay [1] was “inactive”. For the same compound, the Potency was 18.7 µM (active) in assay [9]; 14.8 µM (active) in assay [10]; 20.9 µM (active) in [14]; 18.7 µM (active) in [16]; 16.6 µM (active) in [13].
